Screening data as filed in PubChem.
Shown are actives, neighbours in structure and some others; about 13% of the full set was active somewhere.
FMDV inh: blocks foot and mouth disease virus | FMDV antiviral cell-based qHTS | Potency, µM (top dose mostly 57.9 µM), for inactives: at the highest dose activity change, negative = inhibition, actives largely listed as inhibitors | 410,000 tested, 1.2% active | AID 1159524; calls by dose curve; tested in HEK293T cells; further: read-out not given here; potency means the concentration at half of the fitted maximal effect; on the % scale 0 is the no-effect control and ±100 the full control effect; nearly all actives have a fitted effect of over 45% in size
HCV inh: blocks hepatitis C virus | Huh7.5.1 HCVcc-Cre infection, luciferase reporter, 44 h | 340,000 tested, 3.4% active | Potency, µM (top dose mostly 41.8 µM), inactives show at the highest dose activity change, negative = inhibition, hits mostly inhibitors; active means well fitted inhibition curve with a large enough effect; inconclusive means small, poorly fitted or top-dose-only effect, or another doubt; inactive means no such curve, though single readings can be large or run the other way; further: potency means the concentration at half of the fitted maximal effect; on the % scale 0 is the no-effect control and ±100 the full control effect
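Luciferase read-out (15 sec integration) after a 15 min room-temperature substrate step quantifies HCVcc-Cre infection. Cells, 1,000 per well, had compound added 4 h post-plating, then virus at ~0.5 moi, and were cultured 44 h.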
MARV entry inh: Marburg virus entry inhibition; Potency, µM (top dose mostly 37.8 µM), without a hit: at the highest dose activity change, negative = inhibition, usual class: inhibitors; Marburg virus pseudotyped entry inhibition, cell reporter; 300,000 tested, 1.8% active; calls by dose curve; tested in HEK293 cells; further: potency means the concentration at half of the fitted maximal effect; on the % scale 0 is the no-effect control and ±100 the full control effect
Shiga inhibitor: Shiga toxin inhibition; AID 2315; Vero cells, Shiga toxin protein synthesis inhibition reporter; inhibition, % at 38.7 µM; 290,000 tested, 9.2% active; in the data active means inhibition mostly above about 28%, no sharp cut-off; inactive means mostly below about 43%; further: 0% is about no effect
CHX counter: counter-screen hit for Shiga toxin inhibitors, cycloheximide; cell reporter, cycloheximide protein synthesis inhibition counterscreen; AID 2314; 300,000 tested, 12% active; max response, %; in the data active means max response mostly above about 13%, no sharp cut-off; inactive means mostly below about 14%; further: read at 38.3 µM for the half of the compounds with a filed dose; 0% is about no effect
LASV entry inh: Lassa virus entry inhibition; 300,000 tested, 1.2% active; Lassa virus pseudotype entry inhibition, cell reporter; Potency, µM (titrated, usually from 37.9 µM), inactives show top-dose activity change, negative = inhibition, most hits filed as inhibitors; calls by dose curve; tested in HEK293 cells; further: potency means the concentration at half of the fitted maximal effect; on the % scale 0 is the no-effect control and ±100 the full control effect; nearly all actives have a fitted effect of over 50% in size
Active calls of the source: *; i = inactive; ? = inconclusive; . = not tested or not shown; [ ] = remark or other dose.

SMILES	FMDV inh	HCV inh	MARV entry inh	Shiga inhibitor	CHX counter	LASV entry inh
COc1ccc(N2CCN(C3CC(=O)N(C)C3=O)CC2)cc1 (stereo not given)	-23%	15%	4%	-8	-5	20%
CCCn1c(C)cc(C(=O)COc2ncnc3sccc23)c1C	43%	-15%	-28%	105*	44*	?
COc1ccccc1Nc1nc(N)nc(CSc2nnc(C)s2)n1	15%	14%	3%	11	1	19%
CCOC(=O)c1ccc(NC(=O)CN2CCc3ccccc3C2)cc1	17%	-9%	-16%	-8	5	0%
Cc1ccc(NC(=O)Nc2ccc(F)cc2)cc1Cl	27%	-30%	?	78*	32*	4%[46.1 µM]
CN(CC1COc2ccccc2O1)C(=O)CSc1ncnc2sccc12 (stereo not given)	-1%	-17%	.	.	.	.
CCOC(=O)c1c(C)[nH]c(C(=O)OCC(=O)N2CCN(S(=O)(=O)c3ccc(C)cc3C)CC2)c1C	?	14µM*	.	.	.	.
CN(C)S(=O)(=O)c1ccc(C(=O)OCc2ccc(C#N)cc2)cc1	-9%	8%	1%	-3	-3	-4%
N#C/C(=N/Nc1ccccc1F)C(=N)N1CCOCC1	.	20%	2%	37	34*	16%
Cc1ccc(/C=N/NC(=O)Cc2c(F)cccc2Cl)s1	14%	-20%	.	79*	54*	.
COc1ccc(C(=O)CC(=O)C(=O)Nc2ccc(C)c(C)c2)cc1	-18%	-12%	?	94*	18*	11%[46.1 µM]
CS(=O)(=O)Nc1ccc(C(=O)NCC2CCCO2)cc1 (stereo not given)	-9%	-2%	2%	-10	-2	1%
O=C(NCc1ccccc1)c1nc[nH]c1C(=O)N1CCc2ccccc2C1	-2%	6%	.	.	.	.
Cc1cc(C)c2c(N)c(C(=O)N/N=C/c3ccccc3)sc2n1	46%	-8%	.	121*	59*	.
O=S(=O)(c1cccc2ccccc12)N1CCCCC1	-13%	4%	?	-4	-2	-21%[46.1 µM]
CCn1ncc(/C=N\NC(=O)COc2ccccc2)c1C	17%	4%	-19%	67*	9	-1%
CN(C)CCSc1nc(O)c(-c2ccccc2)c(=O)n1-c1ccccc1	-10%	13%	1%	-9	2	1%
Cc1ccc(-c2cn(-c3ccccc3)c3[n+]2CCCS3)cc1	10µM*	?	?	32	-3	?
COc1ccc2sc3ccccc3c(=O)c2c1	41%	?	-16%	81*	44*	?
CN1CCc2c(sc3c2C(=O)NC(c2cccs2)N3)C1 (stereo not given)	.	7%	16%	35*	34*	27%
O=C(NCCCn1ccnc1)c1cc2c(ccc3ccccc32)o1	3%	19%	6%[46.1 µM]	68	31*	7%
O=C(CCCN1C(=O)c2ccccc2C1=O)NCCC1=CCCCC1	8%	-12%	-4%	-3	-2	-4%
CN(C)CCCN1C(=O)C(=O)/C(=C(/O)c2ccc3c(c2)OCCO3)C1c1ccco1 (stereo not given)	.	.	.	-3	1	.
Cc1ccnc(N=Cc2c(O)ccc3oc4c(c23)CCCC4)c1	.	-22%	-2%	8	26*	?
Cn1ccc(C(=O)N2CCCc3ccccc32)n1	-23%	-3%	8%	-3	-2	9%
SMILES	FMDV inh	HCV inh	MARV entry inh	Shiga inhibitor	CHX counter	LASV entry inh
COc1cccc(-c2nc(COc3ccc(Cl)cc3Cl)no2)c1	32%	-9%	2%	14	14*	.
COc1cc(-c2nnc(SCC(=O)Oc3ccc(C)cc3C)o2)cc(OC)c1OC	-5%	.	?	.	.	-4%[46.1 µM]
O=C(COc1ccccc1)Nc1cccc(-c2nc3ccccc3[nH]2)c1	2%	-5%	?	39	22*	?
CCOC(=O)C1(Cc2ccccc2C(F)(F)F)CCN(C(C)COC)CC1 (stereo not given)	-23%	-3%	.	-4	1	.
O=C(NCCC1=CCCCC1)C(=O)c1c[nH]c2ccccc12	20%	5%	?	49*	26*	?
CCN1C(=O)c2ccc(C(=O)Nc3ccc4c(c3)OCO4)cc2C1=O	0%	-15%	.	62*	23*	.
O=C(Nc1cccc([N+](=O)[O-])c1)Nc1cccc([N+](=O)[O-])c1	?	?	?	-5	7	?
CS(=O)(=O)N1CCN(c2ccc(NC(=S)NC(=O)c3cccs3)cc2)CC1	-7%	-27%	-2%	17	16*	15%
N/C(=N\OC(=O)C12CC3CC(CC(C3)C1)C2)c1ccccc1	47%	5µM*	?	21	4	?
CCc1ccc2[nH]c(=O)c(CN(Cc3ccc(OC)cc3)Cc3nnnn3CCOC)cc2c1	?	-11%	14µM*	-16	3	?
CCC(NC(=O)c1ccccc1NC(=O)c1ccccc1)C(=O)OC (stereo not given)	-14%	-6%	.	-16	-4	.
O=C1NCCN1c1ccccc1	-4%	10%	18%	.	.	?
Cc1ccc(SCC(=O)Nc2cc([N+](=O)[O-])ccc2O)cc1	26%	0%	?	55*	28*	?
Cc1ccsc1/C=N/N1CCN(c2ccccc2)CC1	47%	-7%	3%	60*	71*	?
CCn1c(=N)n(CCO)c2ccccc21	-6%	16%	-1%	17	1	-12%
CCCCNC(=O)N1CCOCCOCCN(C(=O)NCCCC)CCOCC1	-2%	11%	28%	-12	-5	2%
CCCc1cc(=O)oc2c3c(cc(OCC(=O)NCc4ccccn4)c12)OC(C)(C)CC3	-26%	10µM*	.	1	-1	.
CCCCOC(=O)Nc1ccc(C)c(Cl)c1	16%	-7%	-22%[46.1 µM]	57*	33*	?
CCn1c(C)cc(/C=C2/SC(=O)N(C(C)C(=O)OC)C2=O)c1C (stereo not given)	-12%	?	?	106*	48*	?
Fc1ccccc1-c1nc(-c2cnccc2C(F)(F)F)no1	40%	2%	0%[46.1 µM]	34	15*	20%[46.1 µM]
C[C@]12C[C@@H](O)[C@H](O)CC1=CCC1C2CC[C@]2(C)C(=O)CCC12 (stereo not given in full)	0%	7%	1%	.	.	22%
Cc1ccc(-c2nnc(Oc3cccc(C)c3)c3ccccc23)cc1	-13%	-8%	?	-8	5	-5%
COCC(C)n1c(C)cc(C(=O)COC(=O)c2ccc3ncsc3c2)c1C (stereo not given)	-4%	-16%	12%	68*	24*	-3%
CCOC(=O)N/N=C\c1ccc(OC(=O)c2ccco2)cc1	8%	4%	9%[46.1 µM]	18	18	3%
N#Cc1c(-c2ccccc2)oc(=O)c2ccccc12	13%	-19%	.	.	-2	.
COc1ccccc1/C=C/C(=O)OC(C)CN1CCCCC1 (stereo not given)	-6%	-13%	16%	24	3	?
COc1ccc(NC(=O)Cn2nnc(-c3ccccc3NC(=O)c3ccco3)n2)cc1	-43%	?	11µM*	-9	-4	?
Cc1ccc(CNC(=O)Cc2c(C(=O)O)c(C)cn2C)cc1	-13%	.	.	.	.	-6%[46.1 µM]
C=CCC1C=CCC(CC=C)N1C(=O)c1ccccc1[N+](=O)[O-] (stereo not given)	-23%	18µM*	?	-3	-4	?
Cc1ccc(C)c(S(=O)(=O)NCCOc2nc(NC(C)C)nc(NC(C)C)n2)c1	.	-29%	?	-12	-6	-15%
